Screening data from PubChem.
TexasRed fluor: Texas Red fluorescence interference in TRb-SRC2 counter-screen; Potency, µM (highest dose often 106 µM); AID 1479; 280,000 tested, 0.29% active; TRb/SRC2 Texas Red total fluorescence interference; active means well fitted curve in either direction with a large enough effect; inconclusive means small, poorly fitted or top-dose-only effect
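Human TRβ ligand-binding domain (0.6 uM) and Texas Red SRC2 peptide (20 nM) in Tris buffer with 1 uM T3 and 5% DMSO were incubated with pinned compound for 5 hr at ambient temperature. Total fluorescence was computed as S + 2P (555/632 nm).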
RGS12 GoLoco inh: blocks human Gai1 binding to RGS12 GoLoco peptide, red readout | Potency, µM (highest dose often 61.6 µM), actives largely listed as inhibitors | Gai1:RGS12 GoLoco peptide FP, rhodamine, 10 min | AID 880 | 230,000 tested, 0.44% active; active means well fitted inhibition curve with a large enough effect, not every such curve was filed as active; inactive means no such curve, though single readings can be large or run the other way; further: nearly all actives have a fitted effect of over 30% in size
Target sequence (P63096 whole entry, looked up): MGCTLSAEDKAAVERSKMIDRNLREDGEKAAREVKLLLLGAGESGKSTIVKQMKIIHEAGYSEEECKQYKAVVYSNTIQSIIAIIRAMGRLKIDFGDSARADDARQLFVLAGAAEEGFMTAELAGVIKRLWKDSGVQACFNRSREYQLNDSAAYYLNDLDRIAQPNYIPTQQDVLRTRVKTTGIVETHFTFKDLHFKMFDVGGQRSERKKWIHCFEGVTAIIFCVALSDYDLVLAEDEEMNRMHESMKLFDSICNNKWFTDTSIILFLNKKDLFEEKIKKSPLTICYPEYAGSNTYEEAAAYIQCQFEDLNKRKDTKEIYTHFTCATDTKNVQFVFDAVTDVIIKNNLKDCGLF
VDR inh: blocks the human vitamin D receptor; VDR-SRC2-3 peptide fluorescence polarization, 2 h; P11473; Potency, µM, usual class: inhibitors; 400,000 tested, 0.93% active
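After 23 nl compound addition and a short centrifugation, plates sat for 2 hours at ambient temperature; polarization of fluorescence then indicated loss of VDR binding to peptide SRC2-3.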
TRb-SRC2 inh: disrupts binding of human TR beta to SRC2; P10828; TRbeta-SRC2 peptide binding, fluorescence polarization; receptor liganded with 1 µM T3; Potency, µM (highest dose often 106 µM), most hits filed as inhibitors; 280,000 tested, 0.065% active; AID 1469; further: nearly all actives have a fitted effect of over 50% in size
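Compounds were added to 0.6 uM TRb ligand-binding domain and 20 nM Texas Red-labeled SRC2 peptide in Tris buffer containing 1 uM T3, incubated 5 hr at ambient temperature, then read by fluorescence polarization.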
GCN5L2 inh: blocks human GCN5L2 histone acetyltransferase. Q92830. GCN5L2 HAT assay, ThioGlo1 CoA-SH fluorescence. Potency, µM (top dose mostly 58.9 µM), actives largely listed as inhibitors. 390,000 tested, 0.21% active
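Enzyme at 20nM final was mixed with library compounds for 15 min at room temperature. Peptide H3(1-25) at 75uM, acetyl-CoA at 70uM and ThioGlo1 at 50uM were then added. Plates were read immediately and after 20 min (Ex340nm/Em540nm).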
A number is an active result; 0 = inactive; ? = inconclusive; - = no result given; ! = not active in a repeat; [ ] = another dose, or the depositor's remark. Most compounds without a hit are left out; they make up all but 1.2% or so of the library. Unless noted, the call rests on the fitted dose curve; in most records, active means well fitted curve in the direction sought with a large enough effect; inconclusive means small, poorly fitted or top-dose-only effect, or another doubt; inactive means no such curve, though single readings can be large; an effect the other way counts as inactive or inconclusive.

SMILES	TexasRed fluor	RGS12 GoLoco inh	VDR inh	TRb-SRC2 inh	GCN5L2 inh
CCc1c(C)nc2c(OC)cccc2c1SCCC(=O)O	0.79µM[quencher]	0	0	0	0
COc1ccc(OC)c(C2NC(=O)c3sc(=S)n(-c4ccccc4)c3N2)c1 (configuration not stated)	0	0	89.1µM	0	0
O=C(CC(=O)c1cc(Cl)ccc1O)c1ccccc1	0	0	0	0	0
COc1ccc2c(c1)C(=O)[C@@H](OC(=O)NCCOc1ccccc1)[C@H](c1ccc(OC)c(Br)c1)O2	0	0	0	0	-
CCC(=O)Nc1cc(-c2nc3ccccc3s2)c(Cl)cc1Cl	35µM[quencher]	-	0	0	0
CNc1ccc(Br)cc(C(=O)/C=C/c2cccc(OC)c2OC)c1=O	0	0	0	0	0
c1ccc(CNc2ncncc2-c2ccoc2)cc1	-	0	50µM	-	0
COCOc1ccc(OC)cc1C(=O)/C=C/c1ccc(OC)c(Br)c1	0	0	40µM	0	-
COc1ccc(NC(=O)N2CCc3nc(-c4ccccc4)c4c(c3C2)CO[C@@H](C)C4)cc1	0[11.2 µM]	0[14.2 µM]	-	0[11.2 µM]	-
O=[N+]([O-])c1ccc2c(N=Nc3ccc4ccccc4c3O)c(O)cc(S(=O)(=O)O)c2c1	-	0[14.2 µM]	-	-	-
Clc1ncc(C#Cc2ccccc2)c2ncncc12	-	-	28µM	-	-
O=C(O)c1ccc(-c2nc(-c3ccc(Cl)cc3Cl)cs2)cc1	0	0	0	0	0
O=C(O)CC(C(=O)O)N1C(=O)/C(=C/C=C/c2ccco2)SC1=S (configuration not stated)	?	0	0	0	0
FC(F)(F)c1nc2cc3nc4ccccc4[nH]c3cc2n1	0	15.8µM	?	?	0
O=C(O)c1ccc(-c2ccc(-c3ccccc3)cc2)o1	0	0	89.1µM	0	0
CN(Cc1ccco1)c1ncnc2ccc(-c3ccc4c(c3)OCO4)cc12	0	0	40µM!	0	0
COc1ccc2c(c1OC)C(=O)N1C2SC(C)(C)[C@H]1C(=O)NC1CCCC1 (some centres not stated)	-	-	0	-	32µM
O=c1oc2cc(O)ccc2s1	0	0	28µM!	0	0
COC(=O)C1=C(C(=O)OC)[C@@H]2Nc3ccccc3[C@@]23C[C@@H](C(=O)OC)N(S(=O)(=O)c2cccs2)C3=N1	0[11.2 µM]	0[14.2 µM]	-	0[11.2 µM]	-
O=C1C(F)=CC(COC(c2ccccc2)(c2ccccc2)c2ccccc2)OC1n1cc(F)c(=O)[nH]c1=O (configuration not stated)	-	-	44.7µM	-	-
C=CC1=C2C=C(C3CC3)N(Cc3ccc4c(c3)OCO4)C=C2C(=O)C(C)(OC(=O)c2ccco2)C1=O (configuration not stated)	0[11.2 µM]	0[14.2 µM]	-	0[11.2 µM]	-
CCOCCCn1c(=N)c(C(N)=S)cc2c(=O)n3cccc(C)c3nc21	0	0	79.4µM	0	0
O=C(O)C(Cc1ccccc1)N1C(=O)/C(=C/C=C/c2ccco2)SC1=S (configuration not stated)	?	0	0	0	8.9µM
CCCCN1C(=O)/C(=C2\SC(N3CCCCC3)=NC2=O)c2ccccc21	0	0	0	0	0
COc1ccc(N=C2S/C(=C\c3ccc(OC(C)C(=O)O)c(OC)c3)C(=O)N2CCc2c[nH]c3ccccc23)cc1 (configuration not stated)	0	0	40µM	0	?
SMILES	TexasRed fluor	RGS12 GoLoco inh	VDR inh	TRb-SRC2 inh	GCN5L2 inh
O=C(N/N=C/c1ccc(OCCCF)cc1)c1cc(OCC(F)(F)F)ccc1OCC(F)(F)F	0	0	0	0	0.891µM
CC[N+]1(CC(O)COC2CC(C)CC(C)(C)C2)CCOCC1 (configuration not stated)	0	5.6µM	0	0	0
CC[C@H](C)[C@H](NC(=O)[C@H](C)NC(=O)[C@H](CC(=O)O)NC(=O)[C@H](CO)NC(=O)[C@@H](N)Cc1cnc[nH]1)C(=O)N[C@@H](Cc1ccccc1)C(=O)N[C@H](C(=O)N[C@@H](CCC(N)=O)C(=O)N[C@@H](CCC(N)=O)C(=O)N[C@@H](Cc1ccc(O)cc1)C(=O)N[C@@H](CO)C(=O)N[C@@H](CCCCN)C(=O)N[C@@H](CC(C)C)C(=O)N[C@@H](CC(C)C)C(=O)N[C@@H](C)C(=O)N[C@@H](CCCCN)C(=O)N[C@@H](CC(C)C)C(=O)N[C@@H](C)C(=O)N[C@@H](CC(C)C)C(=O)N[C@@H](CCC(N)=O)C(=O)N[C@@H](CCCCN)C(=O)N[C@@H](Cc1ccc(O)cc1)C(=O)N[C@@H](CC(C)C)C(=O)N[C@@H](C)C(=O)N[C@@H](CO)C(=O)N[C@H](C(=O)N[C@@H](CC(C)C)C(=O)NCC(=O)N[C@@H](CO)C(=O)N[C@@H](CCCNC(=N)N)C(=O)N[C@H](C(=O)N[C@@H](CO)C(=O)N1CCC[C@H]1C(=O)N1CCC[C@H]1C(=O)N1CCC[C@H]1C(N)=O)[C@@H](C)O)[C@@H](C)CC)[C@@H](C)O	0	-	0	0	?
O=C(O)CCC(=O)N1c2ccccc2NC2=C(C(=O)CC(c3ccc(F)cc3)C2)C1c1ccc([N+](=O)[O-])o1 (configuration not stated)	0	0	0	0	0
N#C/C(=C\c1ccccc1)C(=O)NNS(=O)(=O)c1ccc(Br)cc1	-	-	45µM	-	0
C=CCOc1ccc(/C=C2/C(=O)ON=C2C)cc1OC	-	-	0	-	0
CC(C)=CCC/C(C)=C\COc1c2ccoc2cc2oc(=O)ccc12	0	0	-	0	-
C[Si]1(C)O[Si](C)(C)O[Si](C)(C)O1	0	-	-	0	-
COc1ccc(-c2nnc(Nc3ccc(CC(N)=O)cc3)c3ccccc23)cc1	35µM[quencher]	0	0	?	?
C=C1CC[C@H](O)C/C1=C/C=C1\CCC[C@]2(C)C([C@H](C)CC[C@@H](O)C(C)(C)O)CC[C@@H]12 (some centres not stated)	0	0	0	0	0
CC(=O)c1ccccc1S(=O)(=O)N1CCN(c2nc(-c3cccs3)nc3ccccc23)CC1	-	-	0	-	-
Cc1ccc2ccc(C)[n+](CCCS(=O)(=O)[O-])c2c1	0	7.9µM	0	0	0
[N-]=[N+]=Nc1ccc(C(=O)CSC[C@H](NC(=O)CC[C@H](N)C(=O)O)C(=O)NCC(=O)O)cc1	0	0	44.7µM	0	7.94µM
COC(=O)[C@@]1(Cc2ccccc2-c2ccco2)C=C[C@H](C)[C@@H](c2ccccc2)N1C(=O)C(F)(F)F	0	0	45µM	0	-
COC(=O)CN1CC(=O)c2ccccc2S1(=O)=O	0	-	0	0	-
COc1cc(/C=C/C(=O)c2ccccc2O)cc(OC)c1OC	0	0	31.6µM	0	0
COc1ccc(NC(=O)CSc2nc(-c3cccs3)cc(C(F)(F)F)n2)cc1OC	0	-	0	0	0
CC(C)(C)c1nnc(NS(=O)(=O)c2ccc(F)cc2)s1	-	-	79.4µM	-	-
O=C(O)c1ccc(C(=O)O)c(C(=O)Nc2ccc3c(c2)Cc2ccccc2-3)c1	-	0[14.2 µM]	-	-	-
NS(=O)(=O)c1cccc2c1c([N+](=O)[O-])cc1nc(O)c(O)nc12	0	0	39.8µM!	0	0
CN(/N=C/c1ccc(-c2ccc([N+](=O)[O-])cc2)o1)c1ccccc1	-	-	0	-	0
CCCC/C=C\CCCCCCCCO	0	-	-	0	-
CCOc1[nH]c(/N=C/c2ccc(OC)cc2)c(C#N)c1C#N	-	-	0	-	-
O=C(NCc1ccccc1)c1cc(-c2cccs2)on1	0	0	0	0	2.51µM
Clc1ccc(/C=C\c2nc(Cl)c(-c3ccc(Cl)cc3)c(Cl)n2)cc1	-	0[14.2 µM]	-	-	-
COc1cccc(-c2cncnc2NCc2ccccc2)c1	0	0	0	0	0
O=C(O)CCN1C(=O)/C(=C\c2cccc(OCC(=O)Nc3ccc(Cl)cc3)c2)SC1=S	0	0	14µM	0	0
CCN1CCN(c2nc(C)nc3c2sc(=S)n3C)CC1	0	0	25.1µM	0	0
